Screens deposited in PubChem BioAssay by The Scripps Research Institute Molecular Screening Center.
In the library only some 1.1% were active in any assay of this set; here they are far more common.
MOR-DOR ag = OPRM1-OPRD1 heterodimerization agonism | cells, luminescence | activation, % at 9.3 µM | hit rate 0.3% among 340,000 | AID 504326;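 further: 0% = vehicle-treated cells and 100% = reference agonist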
HTR5A inv ag = counter-screen for OPRM1-OPRD1 inverse agonists: human HTR5A inverse agonism. inhibition, % at 9.3 µM. HTR5A cell line, luminescence. P47898. hit rate 0.083% among 340,000. AID 504634; in the data active means inhibition mostly above about 23%, no sharp cut-off; inactive means mostly below about 18%;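 further: 0% = cells with DMSO and 100% = no-cell wells with DMSO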
MOR-DOR inv ag = mu-delta opioid heterodimer inverse agonism. hit rate 0.21% among 340,000. inhibition, % at 9.3 µM. P35372+P41143. cell-based MOR-DOR heterodimer luminescence; in the data active means inhibition above about 22%, passing the limit was not always enough;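 further: 0% = cells with DMSO and 100% = wells without cells with DMSO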
HTR5A ag ctr = HTR5A agonism, opioid heterodimer counter-screen. P47898. activation, % at 9.3 µM. HTR5A agonist assay, luminescence, cell-based. hit rate 0.61% among 340,000; in the data active means activation mostly above about 9.5%, no sharp cut-off; inactive means mostly below about 7.6%;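 further: 0% = cells with vehicle only and 100% = reference agonist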
OPRM1-D1 ag cf = confirmation of human OPRM1-OPRD1 heterodimerization agonists | shares compounds with MOR-DOR ag | cells, MOR-DOR heterodimerization, luminescence complementation | hit rate 45% among 830 | AID 504904 | activation, % at 9.3 µM;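 further: 0% = vehicle-treated cells and 100% = reference agonist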
HTR5A ag counter = counter-screen for OPRM1-OPRD1 agonists: human HTR5A agonism | activation, % at 9.3 µM | hit rate 8% among 830 | shares compounds with MOR-DOR ag | HTR5A agonist counterscreen, cell luminescence | AID 504905; in the data active means activation above about 17%;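 further: 0% = vehicle-treated cells and 100% = reference agonist response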
Active calls of the source: *; i = inactive; / = no result given; + = active, no number. Unless noted, no stated cut-off is given here; in the data, active means activation above about 18%; inactive means the rest.

SMILES | MOR-DOR ag | HTR5A inv ag | MOR-DOR inv ag | HTR5A ag ctr | OPRM1-D1 ag cf | HTR5A ag counter
CCOC(=O)C1(c2ccccc2)CCN(CCC(C#N)(c2ccccc2)c2ccccc2)CC1 | 288.1* | -24.8 | i | 6.9 | -0.1 | 3.6
Fc1ccc(CNCCc2c[nH]c3ccccc23)cc1 | -2.8 | -12.8 | 14.5 | 4.6 | / | /
Cc1ccc(C2N(c3ccccn3)C(=O)C3CCCN32)o1 (stereo not drawn) | -0.2 | 8.3 | 1.2 | -3.1 | / | /
CC(C)(CN)CC(=O)O | -2.8 | -11.2 | 14.7 | 4.4 | / | /
C[C@H]1CCCC(=O)CCC/C=C/c2cc(O)cc(O)c2C(=O)O1 | 2.9 | -23.9 | -15.8 | -4.4 | / | /
CC12CCC(O)CC1CCC1C2CCC2(C)C(C3=CC(=O)OC3)CCC12O (stereo not drawn) | 92.6* | -124.9 | -405.4 | 32.5* | 10.4 | 4.5
Cc1nc2nc(SCC(=O)N3CCC4(CC3)OCCO4)nn2c(C)c1Cc1ccccc1 | -1.0 | -8.0 | 5.3 | -3.4 | / | /
CC(C)=CCN1CC[C@@]2(C)c3cc(O)ccc3C[C@@H]1C2C (stereo partly drawn) | 37.4* | 1.1 | -150.4 | -0.5 | -1.4 | -1.4
COCCn1c(-c2ccccc2)cc(C(=O)O)c1C | 1.1 | 8.3 | -5.3 | -1.1 | / | /
Cc1ccc(C[n+]2c(-c3ccc(C)cc3)cc(-c3ccc(C)cc3)cc2-c2ccc(C)cc2)cc1 | 68.4* | -59.1 | -374.5 | 23.3* | 11.2 | 10.6
CCOC(=O)C1(c2ccccc2)CCN(CCC(=O)Nc2cccc(Br)c2)CC1 | 49.1* | 8.1 | -312.8 | 12.7 | 57.5* | -0.7
Cc1cccnc1NC1=NCC(C)S1 (stereo not drawn) | -4.7 | -12.4 | 19.8 | -0.8 | / | /
C[C@@H]1O[C@@H](O[C@H]2C[C@@H](O)[C@]3(CO)[C@@H]4C(CC[C@]3(O)C2)[C@@]2(O)CC[C@H](C3COC(=O)C3)[C@@]2(C)C[C@H]4O)[C@H](O)[C@H](O)[C@H]1O (stereo partly drawn) | 72.5* | -67.8 | -401.7 | 22.9 | 2.7 | 7.1
Clc1ccc(CSC(Cn2ccnc2)c2ccc(Cl)cc2Cl)cc1 (stereo not drawn) | + | -21.2 | i | 8.0 | i | 0.0
CC1[C@H]2Cc3ccc(O)cc3[C@]1(C)CCN2C (stereo partly drawn) | 44.5* | -2.0 | -178.7 | 0.8 | 41.6* | 1.5
O=C1C(=O)c2ccccc2-c2ccccc21 | 40.2* | -43.7 | -222.4 | 8.6 | 15.2 | 4.3
CCOC(=O)C1(CCc2ccccc2)CCN(Cc2csc(C(C)=O)c2)CC1 | 63.3* | -12.1 | -358.2 | 4.6 | 2.5 | 18.0*
Cc1ccccc1NC1(C#N)CCCCC1 | -1.7 | -0.1 | 8.9 | 0.0 | / | /
CCOC(=O)C1(CCc2ccccc2)CCN(Cc2cccc3cnccc23)CC1 | 14.5 | -7.8 | -68.7 | 6.6 | / | /
CN1CCCC(C(=O)c2ccc(Cl)cc2)C1 (stereo not drawn) | 20.6* | 2.3 | -107.5 | -0.9 | -0.1 | -3.4
Cn1cc[n+](C)c1P(=S)(c1ccccc1)c1ccccc1 | 39.5* | 18.9 | -217.6 | -6.8 | 5.3 | 14.6
Cc1nc2c(=O)n(C)c(=O)nc-2n(C)n1 | 20.2* | 6.2 | -101.4 | -2.4 | 21.9* | -2.3
CC(=O)O[C@]1(c2ccccc2)CCN(C)[C@H]2CCCC[C@@H]21 | -2.6 | -40.3 | 14.6 | 1.2 | / | /
O=[N+]([O-])c1ccc(N2CCNCC2)cc1Sc1ccccn1 | -3.4 | 17.0 | 16.8 | 1.5 | / | /
COc1ccc(C(CNC(=O)Cc2ccc(Cl)c(Cl)c2)N(C)C)cc1 (stereo not drawn) | 121.2* | 2.7 | i | -1.0 | 8.4 | 6.5
CCC1CN(C)CCC1(OC(C)=O)c1ccccc1 (stereo not drawn) | 24.7* | 6.2 | -123.7 | -4.4 | 22.9* | 4.5
CC(=O)C1CCC2C3CCC4CC(O)CCC4(C)C3C(=O)CC12C (stereo not drawn) | -2.6 | 0.5 | 13.2 | -0.1 | / | /
CCOC(=O)C1(CCc2ccccc2)CCN(Cc2cccc3c2OCO3)CC1 | 35.5* | 9.5 | -205.7 | -3.7 | 11.2 | 0.1
